The list is not random: actives were taken first. Their share in the collection is about 2.2%.
TWEAK Fn14 block: blocks TWEAK-Fn14 interaction in a reporter cell assay; inhibition, % at 10 µM; AID 1159606; TWEAK-stimulated Fn14 reporter cells, luciferase luminescence, 8 h; hit rate 2% among 360,000; in the data active means inhibition above about 50%
TROY signal inh: blocks TROY-dependent signaling in reporter cells; Q293 LMP1-TROYcd NF-kB luciferase reporter, 4 h; inhibition, % at 10 µM; hit rate 0.98% among 360,000; AID 1347056;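 active means compounds whose plate-normalised and pattern-corrected inhibition of the luciferase reporter signal at the single screening dose is 50% or more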
HSP90 refold inh: HSP90 refolding inhibition in rabbit reticulocyte lysate | luciferase refolding luminescence, 3 h | inhibition, % at 5.6 µM | hit rate 0.91% among 290,000;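 active means inhibition above the screen-wide mean plus 3 SD, computed separately per campaign, cut at about 16% in these data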;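 further: 0% = DMSO wells and 100% = 60 µM geldanamycin wells; inhibitors lower the luminescence because luciferase stays unfolded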
LGR2 inh: inhibitors of bursicon-induced Drosophila LGR2 receptor cAMP signaling; AID 720647; hit rate 0.35% among 380,000; inhibition, % at 9.99 µM; HEK293 LGR2, CRE-luciferase, bursicon-stimulated, 4 h;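 active means drop in luminescence signal, shown as inhibition above about 50% in the replicate tests, limit read from the data, passing the limit was not always enough; inconclusive means probably only some replicates passing the limit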;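 further: agonist challenge used bursicon conditioned medium at about half maximal strength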
Numbers without * were called inactive; ? = inconclusive; / = no result given.

SMILES	TWEAK Fn14 block	TROY signal inh	HSP90 refold inh	LGR2 inh
COc1cc2ccccc2ccc1=NO	62*	22	/	17
O=C(C[C@@H]1CC[C@@H]2[C@H](COC[C@H](O)CN2Cc2ccccc2F)O1)NC1CCC1	/	/	/	1
C/C(=N\Nc1cc(C)nc(-c2ccccc2O)n1)c1ccccc1O	55*	16	-1	3
CC(=O)OCCCCON1C(=O)c2ccccc2C1=O	-4	5	7	/
COc1ccc(CNc2oc(COc3ccccc3)nc2C#N)cc1	-1	-32	1	/
O=C(O)c1ccc(/C=C2\COc3ccccc3C2=O)cc1	78*	-6	-4	29
O=C(Sc1cccc2cccnc12)c1ccccc1Br	101*	-19	2	-2
COc1ccccc1CNc1nc(NCc2ccccc2SC)c2sccc2n1	90*	55*	/	19
CC(=O)c1cccc(NC(=O)c2cnn3ccccc23)c1	-7	-80	1	-19
CCOC(=O)N1CCN(C(=O)C2CCN(S(=O)(=O)c3ccc(Cl)cc3)CC2)CC1	-4	11	5	/
COc1cc(/C=N/n2c(-c3ccc4c(c3)NC(=O)CO4)csc2=Nc2cccc(C)c2)ccc1O	65*	12	-2	-23
Cc1cc(C(=O)Nc2cccc3c2O[C@H](CN(C)C(=O)NC(C)C)[C@H](C)CN([C@@H](C)CO)C3=O)n(C)n1	/	/	/	-30
CC(=O)c1ccc(NC(=O)COC(=O)c2c3c(nc4ccccc24)/C(=C\c2cccs2)CCC3)cc1	57*	16	0	22
Cn1c(N2CCN(c3ccccn3)CC2)nc2c1c(=O)n(Cc1ccccc1Cl)c(=O)n2C	17	27	1	/
O=C(COc1ccc(Br)cc1Cl)NC(=S)N1CCc2ccccc21	-70	-38	-3	-55
COc1ccc(NC(=O)Nc2cccc3c2O[C@@H](CN(C)Cc2ccc(C(=O)Nc4ccccc4N)cc2)[C@H](C)CN([C@@H](C)CO)C3=O)cc1	/	/	/	7
CC(=O)Nc1cc(-c2cccc(NS(C)(=O)=O)c2)cn2c(-c3ccc(F)c(Cl)c3)cnc12	92*	-2	/	13
COCCN(C(=O)CNC(=O)c1ccco1)C(C(=O)NC1CCCC1)c1cccc(OC)c1 (stereo not drawn)	-2	-7	-1	-13
NC(=O)C1CCN(CC(O)COc2ccc(-c3ccccc3)cc2)CC1 (stereo not drawn)	107*	-20	2	4
N#CC1=C2N=C(N)c3c(sc4c3CCCCC4)N2C2=C(C(=O)CCC2)C1c1ccccc1 (stereo not drawn)	47	54*	2	/
Cc1nc2nc(C)n(CCN3CCOCC3)c(=O)c2c(-c2cccc([N+](=O)[O-])c2)c1C(=O)CCCCCCCCCCN1CCC(c2ccccc2)(c2ccccc2)CC1	96*	49	/	33
COc1cc(Cl)c(S(=O)(=O)NCc2cccnc2)cc1Cl	84*	54*	2	7
C[C@@H]1CN([C@H](C)CO)C(=O)Cc2cc(NC(=O)Nc3ccc4c(c3)OCO4)ccc2O[C@H]1CN(C)Cc1ccc2c(c1)OCO2	/	/	/	15
O=C(C[C@@H]1CC[C@H](NC(=O)C2CCOCC2)[C@H](CO)O1)Nc1ccccc1	/	/	/	13
Cc1ccc(-c2cnc3cc(C)nn3c2)cc1	74*	18	13	-11
SMILES	TWEAK Fn14 block	TROY signal inh	HSP90 refold inh	LGR2 inh
CNC[C@H]1Oc2ccc(NC(=O)C3CC3)cc2CC(=O)N([C@@H](C)CO)C[C@H]1C	/	/	/	16
CC12CCC(=O)C=C1CCC1C2C(=O)CC2(C)C1CC[C@]2(O)C(=O)CO (stereo partly drawn)	78*	5	-7	13
Cc1cc2ncn(CCOc3ccccc3C#N)c2cc1C	55*	/	-3	-24
O=C(Nc1ccc(-c2nc3ccccc3s2)cc1)c1cc(-n2cnnc2)ccc1Cl	95*	53*	6	-1
O=C(NCc1ccc(Cl)cc1)c1ccc(CSc2nc3ccncc3[nH]2)cc1	25	19	2	-6
COc1ccc(NC(=O)Nc2ccc3c(c2)C(=O)N([C@H](C)CO)C[C@H](C)[C@H](CN(C)S(=O)(=O)c2ccc(C)cc2)O3)cc1	/	/	/	-7
Cc1occc1-c1nc(-c2ccncc2)no1	-28	-9	-1	/
O=C(CSc1nnc(-c2ccccc2)o1)c1ccc2c(c1)OCCO2	20	59*	-5	/
CCCc1[nH]c2ccc(C(=O)OC)cc2c1CCC	-16	-42	0	-4
COc1ccccc1NC(=O)N[C@H]1C=C[C@@H](CC(=O)NCc2ccc(Cl)c(Cl)c2)O[C@@H]1CO	/	/	/	5
C[C@H](CO)N1C[C@H](C)[C@H](CN(C)C(=O)Nc2ccccc2)OCCCC[C@H](C)Oc2ccc(NC(=O)C3CCCCC3)cc2C1=O	/	/	/	69*
CO[C@H]1CN(C)C(=O)c2ccc(NS(=O)(=O)c3cn(C)cn3)cc2OC[C@@H](C)N(CC2CC2)C[C@@H]1C	/	/	/	12
COc1ccccc1N/N=C/c1ccc2c(c1)OCO2	60*	-4	-2	/
COc1ccc(N(C)C(=O)c2cc3c(s2)-c2ccc(Cl)cc2S(=O)(=O)C3)c(OC)c1	71*	31	-6	6
O=C(Nc1ccc(C(O)(C(F)(F)F)C(F)(F)F)cc1)c1ccc(Cl)c([N+](=O)[O-])c1	62*	50*	0	-5
COc1cc(-c2cnc3c(NC=O)cc(-c4ccc(N5CCN(C)CC5)cc4)cn23)cc(OC)c1OC	-3	44	/	-21
COc1cccc(NC(=O)Nc2ccc3c(c2)OC[C@H](C)NC[C@@H](C)[C@@H](OC)CN(C)C3=O)c1	/	/	/	-4
Cc1cc(O)c(-c2n[nH]c3c2C(c2cccc(O)c2)N(Cc2cccnc2)C3=O)cc1Cl (stereo not drawn)	18	63*	3	/
CCC(=O)N(C)C[C@@H]1Oc2ncc(-c3ccc(C)cc3)cc2C(=O)N([C@@H](C)CO)C[C@H]1C	/	/	/	3
C[C@@H]1CN([C@@H](C)CO)C(=O)c2cc(NC(=O)c3ccncc3)ccc2O[C@@H](C)CCCCO[C@H]1CN(C)S(=O)(=O)c1cn(C)cn1	/	/	/	11
COc1cccc(/C=C/C(=O)OCC(=O)c2ccc(C)c(C)c2)c1OC	-21	6	/	-12
COc1ccc(C(CCNCc2ccc(F)cc2)c2ccc(F)cc2)cc1 (stereo not drawn)	-19	11	-4	59*
C=CCNc1ncnc2ccccc12	41	50*	-2	/
COc1ccc(C(=O)NC(=S)Nc2ccc3c(c2)Cc2ccccc2-3)cc1	15	52*	5	/
Fc1ccc(-c2noc(-c3ccc4c(c3)CCO4)n2)cc1	61*	15	-1	39
CN(C)c1ccc(CC(=O)N2CCCC(c3cc(C(=O)Nc4ccc(C(C)(C)C)cc4)no3)C2)cc1 (stereo not drawn)	79*	38	/	17
NC(=O)CC(NC(=O)c1ccccc1)c1ccc(N2CCC(Cc3ccccc3)CC2)c([N+](=O)[O-])c1 (stereo not drawn)	43	55*	5	-11
O=C(C[C@H]1C=C[C@H](NC(=O)CC2CC2)[C@H](CO)O1)NCc1ccccc1	/	/	/	6
COc1ccc(N=Cc2c(O)[nH]c3ccccc23)cc1	29	-44	-2	/
